The list is not random: actives were taken first. Their share in the collection is about 11%.
JMJD2A Tudor inh: qHTS Assay for Inhibitors of JMJD2A-Tudor Domain. Potency, µM (series often up to 114 µM), most hits filed as inhibitors. AlphaScreen JMJD2A-Tudor / H3K4me3 peptide binding. AID 504339, 2011. 390,000 compounds, 4.4% hits; also: nearly all actives have a fitted effect of over 50% in size
G9a inh: qHTS Assay for Inhibitors of Histone Lysine Methyltransferase G9a; Histone-lysine N-methyltransferase EHMT2 (Homo sapiens), Q96KQ7; G9a H3K9 monomethylation, AlphaScreen, 2 h; Potency, µM (doses to about 102 µM), actives largely listed as inhibitors; 350,000 compounds, 8.8% hits; also: nearly all actives have a fitted effect of over 75% in size
Target sequence (Q96KQ7 913-1193 limits assumed): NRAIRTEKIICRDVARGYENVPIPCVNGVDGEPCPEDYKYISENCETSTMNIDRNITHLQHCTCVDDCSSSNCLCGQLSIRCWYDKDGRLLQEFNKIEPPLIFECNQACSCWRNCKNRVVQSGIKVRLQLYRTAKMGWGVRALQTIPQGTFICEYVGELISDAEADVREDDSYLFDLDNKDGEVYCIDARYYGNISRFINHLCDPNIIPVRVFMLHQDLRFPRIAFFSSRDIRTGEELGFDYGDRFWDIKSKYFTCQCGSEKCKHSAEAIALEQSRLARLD
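Methyltransferase reactions run at room temperature for 2 h (20 nM enzyme, 500 nM biotin-H3K9 peptide, 20 uM SAM) after a 15 min compound preincubation; product detected by AlphaScreen beads and anti-H3K9me1 antibody.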
L3MBTL1 block: qHTS Assay for the Inhibitors of L3MBTL1; Potency, µM (titrated, usually from 57.1 µM), usual class: inhibitors; 230,000 compounds, 0.66% hits; AlphaScreen L3MBTL1–H3K9me1 peptide binding; Lethal(3)malignant brain tumor-like protein 1 (Homo sapiens), Q9Y468; also: nearly all actives have a fitted effect of over 60% in size
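Displacement of a biotinylated histone H3(1-15) peptide monomethylated at Lys9 (75 nM) from L3MBTL1 (50 nM) was measured by AlphaScreen after a 30 min room-temperature compound incubation; cefsulodin titration served as intraplate control.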
HP1b binding inh: HTS for Inhibitors of HP1-beta Chromodomain Interactions with Methylated Histone Tails | 390,000 compounds, 0.56% hits | Chromobox protein homolog 1 (Homo sapiens), P83916 | Potency, µM (top dose mostly 114 µM), hits mostly inhibitors | AID 540317, 2011 | AlphaScreen HP1-beta / biotin-H3K9me3 peptide binding; also: nearly all actives have a fitted effect of over 70% in size
Target sequence (P83916 whole entry, looked up): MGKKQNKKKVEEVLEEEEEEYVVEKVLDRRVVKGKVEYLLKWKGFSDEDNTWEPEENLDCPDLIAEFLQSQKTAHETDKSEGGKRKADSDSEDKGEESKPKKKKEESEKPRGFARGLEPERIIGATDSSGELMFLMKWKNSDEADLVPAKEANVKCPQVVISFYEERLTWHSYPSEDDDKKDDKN
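AlphaScreen: HP1-beta (50 nM) preformed 30 min with biotin-H3(1-18)K9me3 peptide (50 nM) in PBS pH 7.4, 0.01% Tween-20. Compound added for 30 min at RT, then streptavidin donor/nickel chelate acceptor beads (10 ug/mL) for 30 min.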
BAZ2B inh: qHTS Assay for Inhibitors of BAZ2B; Bromodomain adjacent to zinc finger domain protein 2B (Homo sapiens), Q9UIF8; AlphaScreen BAZ2B-H3K14Ac peptide displacement; Potency, µM (series often up to 114 µM), hits mostly inhibitors; 360,000 compounds, 4.4% hits; AID 504333, 2011; also: nearly all actives have a fitted effect of over 60% in size
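In this displacement format the biotinylated H3(5-23) peptide acetylated at Lys14 serves as ligand at 50 nM, with BAZ2B at 50 nM in PBS pH 7.4 containing 0.01% Tween-20. Donor and acceptor beads are 10 ug/mL final.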
A number is an active result; [ ] = remark or other dose. Calls follow the shape of the dose curve; as a rule, active = well fitted inhibition curve with a large enough effect; inconclusive = small, poorly fitted or top-dose-only effect; inactive = no such curve, though single readings can be large or run the other way.

For COCCNC(=O)[C@H]1C[C@@H]1[C@H](NP(=O)(c1ccccc1)c1ccccc1)c1ccccc1 the results were JMJD2A Tudor inh inactive, G9a inh 56µM, L3MBTL1 block inactive, HP1b binding inh inactive and BAZ2B inh inactive.
For CCOC(=O)/C(=N/Nc1ccccc1)N1CCCc2ccccc21 the results were JMJD2A Tudor inh inactive, G9a inh inconclusive, L3MBTL1 block inactive, HP1b binding inh inactive and BAZ2B inh inconclusive.
NC(=NCc1ccc(Cl)c(Cl)c1)NC(=O)c1nc(Cl)c(N)nc1N was read as G9a inh inactive[12.7 µM].
For CCc1cccc(CC)c1NC(=O)CN1CCc2cc(OC)c(OC)cc2C1 the results were G9a inh 71µM and BAZ2B inh 50µM.
For CCN1CCCC1CNCc1cccc(OC)c1OCc1ccccc1 (centres undefined) the results were JMJD2A Tudor inh inactive, G9a inh inactive, L3MBTL1 block inactive, HP1b binding inh inactive and BAZ2B inh inactive.
`Fc1cccc(Cl)c1/C=C/c1cnc2ccccc2n1` gave JMJD2A Tudor inh inactive, G9a inh 50µM, HP1b binding inh inactive and BAZ2B inh inactive.
Screening CCC(=O)/C=C1/Sc2ccc(OC)cc2N1CCO returned JMJD2A Tudor inh inconclusive, G9a inh inactive, L3MBTL1 block inactive, HP1b binding inh inactive and BAZ2B inh inactive.
For Cc1cccc(NC(=S)NC(NC(=O)c2ccco2)C(Cl)(Cl)Cl)c1 (centres undefined) the results were JMJD2A Tudor inh inactive, G9a inh 14µM, HP1b binding inh inactive and BAZ2B inh inactive.
For CC(=O)c1cccc(S(=O)(=O)NC(C)C2CC3CCC2C3)c1 (centres undefined) the results were JMJD2A Tudor inh inactive, G9a inh 50.1µM, HP1b binding inh inactive and BAZ2B inh inactive.
For Cc1nc2cc(NCc3ccccc3O)ccc2n1Cc1ccccc1 the results were JMJD2A Tudor inh 32µM, L3MBTL1 block inactive, HP1b binding inh inconclusive and BAZ2B inh 20µM.
`COc1ccccc1CCNC(=O)c1ccc(NC(=O)N2CC(C)Sc3ccccc32)cc1` (centres undefined) gave JMJD2A Tudor inh inactive, G9a inh inactive, HP1b binding inh inactive and BAZ2B inh inactive.
Screening CC(C)(C)c1ccc(S(=O)(=O)N2CCN(Cc3cc4c(cc3O)OCO4)CC2)cc1 returned JMJD2A Tudor inh inconclusive, G9a inh inconclusive, L3MBTL1 block inactive, HP1b binding inh inactive and BAZ2B inh inconclusive.
COc1ccccc1C=NN=Cc1ccccc1OC was read as JMJD2A Tudor inh inconclusive and HP1b binding inh inactive.
`O=C(N/N=C/C(Cl)=C/c1ccc([N+](=O)[O-])cc1)C(=O)Nc1ccc(C(=O)O)cc1` gave JMJD2A Tudor inh inactive[11.4 µM], G9a inh 50µM, L3MBTL1 block inactive, HP1b binding inh inconclusive and BAZ2B inh inconclusive.
Cc1nnsc1C(=O)NNc1ccc(C(C)(C)C)cc1 was read as JMJD2A Tudor inh inactive, G9a inh 1.8µM, L3MBTL1 block inactive, HP1b binding inh inactive and BAZ2B inh inactive.
Cc1c(Cl)cccc1NC(=O)C(=O)NCCc1csc(-c2ccc(C(F)(F)F)cc2)n1 was read as JMJD2A Tudor inh inactive, G9a inh inactive, HP1b binding inh inactive and BAZ2B inh inactive.
`O=C(CSc1ncn[nH]1)Nc1ccc(Cl)c(Cl)c1` gave JMJD2A Tudor inh inactive[11.4 µM], G9a inh 45µM, L3MBTL1 block inactive, HP1b binding inh inactive and BAZ2B inh inactive.
`COc1ccc(OC)c2sc(N3CCN(C(=O)C(C)(C)C)CC3)nc12` gave JMJD2A Tudor inh inactive, G9a inh inactive, HP1b binding inh inactive and BAZ2B inh inactive.
Screening Cc1cc(C)n(CC(O)Cn2c3ccccc3c3ccccc32)c(=O)n1 (centres undefined) returned JMJD2A Tudor inh inactive, G9a inh inactive, L3MBTL1 block inactive, HP1b binding inh inactive and BAZ2B inh inactive.
`O=C(CSc1ncc(-c2ccc(F)cc2)[nH]1)N1CCCCC1` gave JMJD2A Tudor inh inactive, G9a inh 44.7µM, L3MBTL1 block inactive, HP1b binding inh inactive and BAZ2B inh inconclusive.
`O=C1OC(c2ccc(F)cc2)=C/C1=C\c1ccc(O)cc1` gave JMJD2A Tudor inh inactive, G9a inh 35µM, L3MBTL1 block inactive, HP1b binding inh inactive and BAZ2B inh inactive.
Screening O=c1cccc2n1Cc1cc3ccccc3nc1-2 returned JMJD2A Tudor inh inactive, G9a inh 45µM, L3MBTL1 block inactive, HP1b binding inh inactive and BAZ2B inh inactive.
`Cc1ccc(C)c(C(=O)CSc2nc3cc(C(=O)NC4CCCC4)ccc3c(=O)n2CC2CCCO2)c1` (centres undefined) gave JMJD2A Tudor inh inactive, G9a inh inactive, HP1b binding inh inactive and BAZ2B inh inactive.
Screening CCCCn1cc2c(c1-c1ccc(Cl)cc1)c(=O)n(C)c(=O)n2C returned JMJD2A Tudor inh inactive, G9a inh inconclusive, HP1b binding inh inactive and BAZ2B inh inconclusive.
`CCc1ccc(/C(C)=N\Nc2ccc([N+](=O)[O-])cc2)cc1` gave JMJD2A Tudor inh inactive, G9a inh inactive[0.501 µM], L3MBTL1 block inactive, HP1b binding inh inactive and BAZ2B inh inactive.
`Cc1ccc(-c2ccc(/C=N\NC(=O)C3C(=O)NCC3c3ccccc3)o2)cc1Cl` (centres undefined) gave JMJD2A Tudor inh inconclusive, G9a inh inconclusive, HP1b binding inh inactive and BAZ2B inh inactive.
`Cc1cc(-c2ccc(C)c(S(=O)(=O)Nc3ccccc3C(F)(F)F)c2)on1` gave JMJD2A Tudor inh inactive, G9a inh inactive, HP1b binding inh inactive and BAZ2B inh inactive.
`COc1ccc2c(c1)sc(=N)n2C` gave JMJD2A Tudor inh inactive, G9a inh 20µM, HP1b binding inh inactive and BAZ2B inh inactive.
COc1ccc(-n2c(SCC(=O)Nc3nnc(C)s3)nc3c([nH]c4ccccc43)c2=O)cc1 was read as JMJD2A Tudor inh inactive, G9a inh inactive, HP1b binding inh inactive and BAZ2B inh inactive.
`CC(=O)Nc1ncc(N=Nc2cccc(C(F)(F)F)c2)s1` gave JMJD2A Tudor inh inactive, G9a inh 45µM, HP1b binding inh inactive and BAZ2B inh inactive.
Screening Cc1ccc(S(=O)(=O)Nc2ccc3nc(C)sc3c2)cc1 returned JMJD2A Tudor inh inactive, G9a inh inactive[2.33 µM], L3MBTL1 block inactive, HP1b binding inh inactive and BAZ2B inh inactive.
CC1=C(C(=O)OCc2ccccc2)C(c2cccc(Br)c2)NC(=O)N1 (centres undefined) was read as JMJD2A Tudor inh inactive, G9a inh inactive[0.501 µM], L3MBTL1 block inactive[2.29 µM], HP1b binding inh inactive and BAZ2B inh inactive.
`Cc1ccc(NC(=O)N2CCC(=O)N2)cc1` gave JMJD2A Tudor inh 32µM, G9a inh inconclusive, L3MBTL1 block inactive, HP1b binding inh inactive and BAZ2B inh inactive.

Bioassay records (PubChem)
